This excerpt belongs to a sample that is enriched for hits.
Cruzain inh Det: qHTS Assay for Promiscuous and Specific Inhibitors of Cruzain (with detergent); purified cruzain, Z-FR-AMC fluorescence, 0.01% Triton; hit rate 0.43% among 200,000; Cruzipain (Trypanosoma cruzi), P25779; Potency, µM, hits mostly inhibitors; note: nearly all actives have a fitted effect of over 40% in size
Target sequence (P25779 123-467 limits assumed): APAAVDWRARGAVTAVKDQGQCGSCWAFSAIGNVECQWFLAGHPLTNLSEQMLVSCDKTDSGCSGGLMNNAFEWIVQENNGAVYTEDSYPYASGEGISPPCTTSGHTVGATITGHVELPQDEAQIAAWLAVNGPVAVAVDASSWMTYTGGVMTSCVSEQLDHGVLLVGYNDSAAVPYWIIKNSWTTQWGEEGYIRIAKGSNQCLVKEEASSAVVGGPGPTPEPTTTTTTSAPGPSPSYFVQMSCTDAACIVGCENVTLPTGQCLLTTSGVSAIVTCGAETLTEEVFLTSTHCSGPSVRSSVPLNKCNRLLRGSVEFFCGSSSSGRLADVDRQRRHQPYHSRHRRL
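15 min RT preincubation of 1.5 nM cruzain with compound, then 2 uM Z-FR-AMC added; kinetic AMC fluorescence, 60 s delta. Triton X-100 0.01%, pH 5.5.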
NS1 function inh: qHTS Assay for Inhibitors of Influenza NS1 Protein Function | Potency, µM (highest dose often 46.1 µM) | hit rate 0.4% among 270,000 | AID 2326, 2010; calls by dose curve; note: actives are rising curves; nearly all actives have a fitted effect of over 50% in size
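Read-out: OD600 growth recovery of NS1-expressing budding yeast. Cells grown overnight at 30C in -URA glucose medium, washed, resuspended and diluted 1:100 in 2% galactose assay medium, pH 6.0. Same strain lacking NS1 served as positive control.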
Cruzain noTriton: qHTS Assay for Promiscuous and Specific Inhibitors of Cruzain (without detergent) | purified cruzain, Z-FR-AMC fluorescence, no detergent | Cruzipain (Trypanosoma cruzi), P25779 | AID 1476, 2009 | hit rate 2.3% among 200,000 | Potency, µM, usual class: inhibitors; note: nearly all actives have a fitted effect of over 40% in size
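Detergent-free condition (0.00005% Triton X-100) in acetate buffer pH 5.5 with DTT. 1.5 nM enzyme and compound were pre-mixed 15 min, then 2 uM Z-FR-AMC substrate added; reaction progress from fluorescence change between first and third reads (60 s).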
Hits are given with their value; – = inactive; ? = inconclusive; · = no result given; ! = not confirmed by another sample. Unless noted, calls come from the whole dose curve; as a rule, active = well fitted curve in the direction sought with a large enough effect; inconclusive = small, poorly fitted or top-dose-only effect, or another doubt; inactive = no such curve, though single readings can be large; an effect the other way counts as inactive or inconclusive.

SMILES	Cruzain inh Det	NS1 function inh	Cruzain noTriton
COc1ccc(CN(Cc2ccco2)C(=O)COc2ccc(Cl)cc2C)cc1	–	·	–
CC1CCCN(c2ccc(/C=C(\C#N)c3nn(-c4ccccc4)c(N)c3C#N)cc2[N+](=O)[O-])C1 (stereo not drawn)	–	?	–
Cn1c(=O)[nH]c(=O)c2c1nc(N1CCN(c3cccc(Cl)c3)CC1)n2CCCc1ccccc1	–	–	13µM
Cc1cccc(-n2c(=O)c3c4c(sc3n3cnnc23)CCCC4)c1	–	·	–
O=C(NCCc1ccc(Cl)cc1)c1cc2c(s1)-c1ccccc1OC2	–	·	?
Cc1ccc(CNC(=O)c2c(Nc3ccccc3C)sc(C(=O)c3ccc(F)cc3)c2N)cc1	–	·	?
COc1ccc(NC(=O)c2ccc(CNc3c(NC4CCCCC4)c(=O)c3=O)cc2)c(OC)c1	–	–	?
CC(=O)Nc1c2c(nn1-c1ccc(C)cc1)CSC2	·	–	·
CS(=O)(=O)N1CCN(c2ccccc2NC(=O)c2ccc3ccccc3c2)CC1	–	–	20µM
COCCNC(=O)C1(C)Oc2ccccc2NC1=O (stereo not drawn)	–	–	–
CCOCCn1ccc2c(OCC(=O)Nc3ccc(C(N)=O)cc3)cccc2c1=O	–	·	–
O=C1OC(c2cc(I)c(O)c(I)c2)(c2cc(I)c(O)c(I)c2)c2ccccc21	–	·	–
CC(C)CC(c1nnnn1Cc1cccs1)N1CCN(c2nc3ccccc3s2)CC1 (stereo not drawn)	–	–	32µM
NC(=O)CCCCC(N)=O	–	·	–
COC(=O)c1cc(-c2ccc3ccccc3c2)[nH]c(=O)c1C#N	–	–	–
COc1ccccc1C(=O)Nc1cc2cc(Br)ccc2oc1=O	–	–	16µM
COc1cc2nc(N(C)CCCNC(=O)[C@@H]3CCCO3)nc(N)c2cc1OC	–	·	–
COc1ccc(S(=O)(=O)N(CC(=O)Nc2ccc(C)cc2)c2ccc(C)cc2)cc1OC	–	·	–
CC[C@@H]1C(c2cccc(Cl)c2)=NN(c2ccc(Br)cc2)[C@H]1C(=O)N1CCOC1=O	–	·	?
Cc1cccc(N2CCN(C(=O)c3ccc4c(c3)N(Cc3cccc(Cl)c3)C(=O)c3ccccc3S4=O)CC2C)c1 (stereo not drawn)	–	·	–
O=C(COc1cc(Cl)c(Cl)cc1Cl)NC(=O)Nc1ccc2c(c1)OCCO2	–	–	20µM
c1ccc(C2CO2)cc1 (stereo not drawn)	–	·	–
COc1ccccc1N1CCN(S(=O)(=O)c2ccccc2F)CC1	–	–	–
CCOC(=O)c1cc(-c2ccccc2)sc1NC(=O)C(C)N1C(=O)c2ccccc2C1=O (stereo not drawn)	–	–	25µM
COCCNc1ncnc2ccc(-c3cccc(OC)c3)cc12	–	·	–
SMILES	Cruzain inh Det	NS1 function inh	Cruzain noTriton
O=C(Nc1ccc2c(c1)OCO2)Nc1ccc(Cl)cc1Cl	–	–	25µM
Cn1c(=O)oc2cc(S(=O)(=O)CCC(=O)N3CCN(c4cccc(Cl)c4)CC3)ccc21	–	·	–
Cc1ccc(S(=O)(=O)c2nc(S(=O)(=O)c3ccc(C)cc3)c(NCc3ccco3)s2)cc1	–	–	32µM
Cc1c(Cl)cccc1NC(c1ccc(F)cc1)c1nnc(-c2ccccc2)o1 (stereo not drawn)	–	·	?
Cc1ccc(C(=O)NCC(=O)OCC(=O)c2ccc3c(c2)OCCO3)cc1C	13µM	–	13µM
CSc1nc(Nc2ccc(C)cc2)c(C#N)c(-c2ccccc2)n1	–	·	–
O=C(Cn1cc(S(=O)(=O)N2CCN(c3ccccc3F)CC2)c2ccccc2c1=O)Nc1cccc(C(F)(F)F)c1	–	·	7.9µM
COc1ccccc1-c1noc(-c2ccc(NCc3ccco3)c([N+](=O)[O-])c2)n1	–	·	–
c1csc(-c2nc(N3CCOCC3)c3ccccc3n2)c1	·	–	·
CCN(C(=O)COC(=O)Cc1c[nH]c2ccccc12)C1CCS(=O)(=O)C1 (stereo not drawn)	·	–	·
COc1ccc(-c2c[n+]3c4n2CCCCC4=C(c2ccc(Br)cc2)C3)cc1	–	–	10µM
CC1CCN(c2cc(N3CCC(C)CC3)c([N+](=O)[O-])cc2/C=C(\C#N)c2nn(-c3ccccc3)c(N)c2C#N)CC1	–	–	2µM
N#Cc1cccc(-c2nc(NCCN3CCOCC3)c3ccccc3n2)c1	–	·	–
N#C/C(=C\c1ccc(N2CCCCC2)c([N+](=O)[O-])c1)c1nn(-c2ccccc2)c(N)c1C#N	–	–	20µM
COC(=O)C/C=C/[C@@H](C)[C@H](NC(=O)OCC(Cl)(Cl)Cl)c1ccc2ccccc2c1	–	·	–
CC(C)=C[C@H]1[C@@H](C(=O)OCc2cc3c(cc2Cl)OCO3)C1(C)C	–	–	–
COc1ccc(C(=O)NCC(=O)NCC(=O)OCC(=O)c2ccc(Br)cc2)cc1	·	–	·
Cn1c(=O)c(-c2ccc(Cl)cc2)nc2cncnc21	–	·	–
COc1cccc(NC(=O)CSc2nnc(NC(=O)NC3CCCCC3)s2)c1	–	·	–
CCCCOc1ccccc1NC(=O)CC1Nc2ccccc2NC1=O (stereo not drawn)	–	–	25µM
CC(=O)Nc1ccc(C2CC(c3ccc(Cl)cc3)=NN2c2ccccc2)cc1 (stereo not drawn)	·	–	·
CCN(CC)c1ccc(/C=C(\C#N)c2nc(-c3cccs3)c(NC(C)=O)s2)cc1	–	?	16µM
COc1ccc(CNC(=O)C2CCCN(C(=O)N3CCOc4ccccc43)C2)cc1 (stereo not drawn)	–	·	–
Cc1ccc2nc(SCC(=O)NCc3ccco3)c(C#N)cc2c1	–	–	25µM
O=C(Nc1ccc(Cl)cc1)Nc1ccc2c(c1)OCO2	·	–	·
SMILES	Cruzain inh Det	NS1 function inh	Cruzain noTriton
COc1cccc(-c2cc(C(F)(F)F)n3nc(C(=O)N4CCC5(CC4)OCCO5)cc3n2)c1	–	–	?
Cc1nnc(S(=O)(=O)c2ccc(N=Nc3c(N)nc(N)nc3N)cc2)s1	–	–	–
Nc1ccn([C@H]2O[C@H](CO)[C@@H]3[O][Sn]([c]4ccccc4)([c]4ccccc4)[O][C@H]32)c(=O)n1	–	–	–
CN(C)/C=C(\C=N\OCc1ccc(Cl)cc1Cl)C(=O)Nc1ccc(Cl)c(Cl)c1	–	–	20µM
CCOC(=O)c1cc(-c2ccccc2)sc1N	–	–	25µM
CCOC(=O)c1cccc(NC(=O)CC2C(=O)N(c3ccc(OC)cc3)C(=O)N2C2CCCC2)c1 (stereo not drawn)	–	·	–
Cc1cc2c(C(C)C)c(O)c(O)c(C=O)c2c(O)c1-c1c(C)cc2c(C(C)C)c(O)c(O)c(C=O)c2c1O	25µM!	0.35µM!	?
CCOC(=O)c1cc(-c2ccccc2)sc1NC(=O)CN1C(=O)NC(CC)(c2ccccc2)C1=O (stereo not drawn)	–	–	10µM
CCOC(=O)c1cccc(Nc2cc(C)nc(C)n2)c1	–	·	–
CCOc1ccccc1CNCc1c(C(=O)O)c(C)n(Cc2ccc(Cl)cc2)c1C	–	·	–
COc1ccc(CCNc2oc(-c3cccc4ccccc34)nc2P(=O)(OC)OC)cc1OC	?	–	?
CCCNc1oc(-c2cccc3ccccc23)nc1C#N	?	–	3.2µM
O=C(c1cc(-c2cccs2)nc2ccccc12)N1CCN(S(=O)(=O)c2ccccc2)CC1	–	?	?
CCN(C(=O)COC(=O)CNC(=O)c1ccc(C)c(C)c1)C1CCS(=O)(=O)C1 (stereo not drawn)	25µM	–	16µM

Compound activity deposited in PubChem by National Center for Advancing Translational Sciences (NCATS).
